An excerpt weighted towards active compounds, which were near 5.7% of everything screened.
DAX1 inh-1 – inhibitors of DAX1 repression of SF-1 activated StAR promoter | inhibition, % at 6.8 µM | HEK293T StAR-luciferase reporter, SF-1/DAX-1 repression relief | AID 652010 | 370,000 compounds, 1.1% hits;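 active means inhibition above the mean over all tested compounds plus 3 SD, cut at about 3.6% in these data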;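 further: higher inhibition means more luminescence from relief of DAX-1 repression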
DAX1 inh-2 – inhibitors of human orphan nuclear receptor DAX1 (NR0B1); 340,000 compounds, 0.99% hits; P51843; inhibition, % at 6.75 µM; HEK293 Gal4-DAX1 luciferase reporter, luminescence;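 active means inhibition above the mean over all tested compounds plus 3 SD, cut at about 4.2% in these data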;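 further: inhibition shows as a rise in luminescence from relieved DAX1 repression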
Target sequence (P51843 207-470 limits assumed): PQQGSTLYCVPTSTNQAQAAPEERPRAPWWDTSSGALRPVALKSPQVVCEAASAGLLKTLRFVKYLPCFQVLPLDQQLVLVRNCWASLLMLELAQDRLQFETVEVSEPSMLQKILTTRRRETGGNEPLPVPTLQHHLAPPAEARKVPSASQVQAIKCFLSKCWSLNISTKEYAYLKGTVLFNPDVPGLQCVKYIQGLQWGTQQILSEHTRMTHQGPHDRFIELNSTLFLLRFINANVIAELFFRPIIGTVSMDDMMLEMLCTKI
hcDAF-12 act – activates DAF-12 receptor from parasite H. contortus; HEK293 hcDAF-12 lit1-tk-luc reporter, luminescence; 0% DMSO, 100% Δ7-dafachronic acid; activation, % at 6.8 µM; 370,000 compounds, 1.4% hits;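 active means activation above the mean of all tested compounds plus 3 SD, cut at about 5.5% in these data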
hgDAF12 agonist – hgDAF-12 agonism, primary luciferase screen. HEK293 GAL4-hgDAF12 UAS-luciferase reporter, agonist luminescence; normalized to butyrate control. 370,000 compounds, 1.8% hits. activation, % at 6.8 µM. AID 687014;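 active means activation above a cutoff set at the mean of all screened compounds plus 3 SD, cut at about 10% in these data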
ssDAF12 agonist – activators of S. stercoralis DAF-12 nuclear receptor; activation, % at 6.8 µM; 370,000 compounds, 1% hits; HEK293 ssDAF-12/GRIP1 lit1-tk-luc reporter, luminescence; % of 3 µM dafachronic acid response; AID 652126;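 active means activation above the mean over all tested compounds plus 3 SD, cut at about 0.9% in these data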
AHR act – activates the human aryl hydrocarbon receptor. AHR-responsive luciferase reporter cells, luminescence. activation, % at 5 µM. AID 2796. 320,000 compounds, 2.5% hits; in the data active means activation above about 47%
Of the large screens only hits and unclear results are named; the others gave an inactive call.

N#C/C(=N\Nc1ccc(Cl)cc1)C(=O)c1ccsc1	none
COc1ccc(C2c3[nH]c4ccccc4c3CCN2C(=O)c2cc3ncccn3n2)c(F)c1 (centres undefined)	none
Cc1cc(C)c(C)c(S(=O)(=O)NCC(=O)N2CCCC2)c1C	ssDAF12 agonist 0.9
COc1cccc(/C=C2\CCc3ccccc3C2=O)c1	hgDAF12 agonist 14
c1cc(Nc2ncnc3sccc23)cc(-c2nnc3n2CCCCC3)c1	AHR act 49.5
COc1cc2c(cc1NC(=O)COC(=O)c1ccccc1)oc1ccccc12	none (no result: DAX1 inh-1, DAX1 inh-2, hcDAF-12 act, hgDAF12 agonist, ssDAF12 agonist)
c1ccc(-c2nc3ccccc3[nH]2)cc1	DAX1 inh-1 4.4, hgDAF12 agonist 12
CC(=O)O/C(=C\c1cn(C(C)=O)c2ccccc12)C(=O)O	none
COc1ccc(Cl)cc1NC(=O)Cn1c(NCCO)nc2ccccc21	none
O=C(Nc1cccc(F)c1)/C(=C/c1ccco1)NC(=O)c1ccco1	none
Cc1ccc(/C=N/NC(=O)c2cccs2)o1	AHR act 78
Cc1ccc(S(=O)(=O)N2CCCCC2)cc1NC(=O)c1ccc(Cl)nc1	AHR act 75
O=C(CN(C(=O)c1csnn1)c1ccc(Cl)cc1)NCCc1ccccc1	none
Cc1nn(C)c(C(=O)Nc2ccc(Cl)c([N+](=O)[O-])c2)c1Cl	AHR act 48
Cc1nn(-c2ccccc2Cl)c(Cl)c1/C=N/Nc1cccc(C(=O)O)c1	DAX1 inh-1 4.0
CC1(C)Oc2ccc(C(=O)NC3CCCC3)cc2NC1=O	none (no result: DAX1 inh-2, AHR act)
O=Nc1c2nc3ccccc3n(O)c-2c2ccccc12	AHR act 100.6
O=C(NCCCN1CCc2ccccc2C1)Nc1ccc(Br)cc1	AHR act 61
COCCNC(=O)CN(Cc1ccc(F)cc1)C(=O)CCC(=O)Nc1nccs1	DAX1 inh-2 4.2
COc1ccc(OC)c2c1sc(=NC(=O)c1cccc(N3C(=O)CCC3=O)c1)n2C	AHR act 70.0
Cn1c(CN2CCCCC2)nc2cc([N+](=O)[O-])ccc21	AHR act 67
C/C(CC(=O)NCc1ccc(F)cc1)=N\NC(N)=S	DAX1 inh-2 4.8
C/C(CCc1oc2ccc(Br)cc2c1-c1ccc(C)o1)=N/O	AHR act 56
C/C(=N\NC(=O)c1ccc(Cl)cc1)c1ccc(N2CCOCC2)cc1	none
CC1=C(C(=O)c2ccccc2)C(c2ccc(O)cc2)NC(=S)N1 (centres undefined)	DAX1 inh-2 4.4
Cc1cc(NC(=O)CSCC(=O)Nc2nc3ccc(F)cc3s2)no1	hcDAF-12 act 5.7
CSC(=Nc1ccccc1)C(C#N)c1nc2ccccc2[nH]1 (centres undefined)	none
O=C(Nc1ccccc1)[C@@H]1[C@@H]2C(=O)N(c3ccc(F)cc3)C(=O)[C@@H]2[C@H]2C=CC=NN21	none
O=C(N/N=C/c1cc([N+](=O)[O-])ccc1O)C12CC3CC(CC(C3)C1)C2	DAX1 inh-2 4.2
O=C(Nc1cccc(Cl)c1)c1csc([C@@H]2C[C@H](O)[C@@H](CO)O2)n1	none (no result: DAX1 inh-2, AHR act)
Cc1ccc2[nH]c(=O)c(-c3noc(C(C)C)n3)cc2c1	AHR act 54.9
O=C(N/N=C/c1c[nH]c2ccccc12)c1cccc(O)c1	none
c1ccc(N/N=C(\Cc2nc3ccccc3[nH]2)c2ccccc2)cc1	AHR act 149.0
Cc1ccc(-c2nc(C)c(C(=O)O)s2)cc1	hgDAF12 agonist 10.8
Cc1cc(C)nc(Nc2ccccc2Br)n1	none
COc1ccc(-c2[nH]ncc2CN2CCCC(C(=O)c3cccc(OC)c3)C2)cc1 (centres undefined)	AHR act 72.9
Cc1nn(-c2cccc(Cl)c2)c2nc(-c3ccco3)cc(C(=O)O)c12	none
O=C(O)c1ccc(CSC2CCCCC2)cc1	none
CCN(CC)C(=O)C1=C(C)N(Cc2ccc(OC)cc2)C(=O)C(CC(=O)NC(c2ccccc2)c2ccccc2)C1 (centres undefined)	none (no result: AHR act)
O=C(c1ccccc1)N1CCC(=O)N1c1ccccc1	none
